From PubChem BioAssay
Eya2 inh: qHTS Assay for Inhibitors of the Phosphatase Activity of Eya2; Protein phosphatase EYA2 (Homo sapiens), O00167; recombinant Eya2, OMFP fluorescence dephosphorylation (OMFP is methylfluorescein phosphate); Potency, µM (highest dose often 76.9 µM), for the others: at the top dose activity, negative = inhibition, usual class: inhibitors; 0.006% of 330,000 active; AID 488837, 2010; also: potency is read from the fitted curve at half-maximal effect
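Eya2 (0.2 uM) preincubated 10 min at ambient with compound, then OMFP substrate added at 50 uM; 10 min reaction in 50 mM HEPES pH 7.5, 50 mM NaCl, 5 uM MgCl2, 0.05% BSA, 1 mM DTT. Fluorescence read at Ex 485/Em 525 nm.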
CtBP-E1A blk: qHTS Assay for Inhibitors of the CtBP/E1A Interaction; CtBP / adenovirus E1A interaction (AlphaScreen); AlphaScreen GST-E1A/His-CtBP binding, 1536-well; stronger effect = lower value; activity change, % (test concentration not listed); 0.49% of 340,000 active; in the data active = activity change below about -65%; inconclusive = mostly about -30% to -63%
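GST-E1A and His-tagged CtBP (125 nM each as 5X stock) were preincubated with pin-transferred compound for 2 h at 37 °C in the dark, then glutathione donor and nickel acceptor beads were added for 1 h before AlphaScreen reading.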
GALK inh: qHTS Assay for Inhibitors of Human Galactokinase (GALK). P51570. Purified GALK, Kinase-Glo residual ATP luminescence. Potency, µM (doses to about 57.5 µM), without a hit: at the top dose activity change, negative = inhibition, most hits filed as inhibitors. 0.007% of 270,000 active. AID 1868, 2009; also: potency is read from the fitted curve at half-maximal effect
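Human GALK (5 nM) with 35 uM ATP and 100 uM galactose in 20 mM HEPES pH 8.0, 5 mM MgCl2, 60 mM NaCl, 1 mM DTT, 0.01% BSA. After 1 h at room temperature, leftover ATP was read by Kinase-Glo Plus luminescence.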
TrxR1 substrate: qHTS Assay for Substrates of Mammalian Selenoprotein Thioredoxin Reductase 1 (TrxR1): qHTS | Thioredoxin reductase 1, cytoplasmic (Rattus norvegicus), O89049 | purified TrxR1 substrate turnover, NADPH consumption readout | Potency, µM (doses to about 114 µM), for the others: at the highest dose activity change, negative = substrate turnover | 0.01% of 390,000 active | AID 588456, 2011; also: potency is read from the fitted curve at half-maximal effect; nearly all actives have a fitted effect of over 50% in size
Target sequence (O89049 whole entry, looked up): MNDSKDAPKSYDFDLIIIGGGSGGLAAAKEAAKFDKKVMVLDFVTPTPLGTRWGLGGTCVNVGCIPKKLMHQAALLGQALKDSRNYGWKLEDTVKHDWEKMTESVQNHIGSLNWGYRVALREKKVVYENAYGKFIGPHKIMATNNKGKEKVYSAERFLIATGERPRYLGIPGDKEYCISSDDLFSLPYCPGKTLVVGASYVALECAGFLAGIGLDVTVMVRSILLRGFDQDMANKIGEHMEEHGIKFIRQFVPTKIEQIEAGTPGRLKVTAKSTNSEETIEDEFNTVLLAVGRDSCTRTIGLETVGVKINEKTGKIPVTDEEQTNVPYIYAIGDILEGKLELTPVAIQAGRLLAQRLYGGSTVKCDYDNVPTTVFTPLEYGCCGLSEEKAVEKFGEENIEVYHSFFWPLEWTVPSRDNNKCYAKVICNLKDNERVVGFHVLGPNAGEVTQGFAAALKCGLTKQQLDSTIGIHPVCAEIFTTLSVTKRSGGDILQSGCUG
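Rat TrxR1, dispensed at 90 nM, was prereduced with 400 uM NADPH (final) for 5 min at ~22 deg C, then incubated with compound 15 min before 400 uM selenite. A first-read NADPH fluorescence drop versus no-compound background flagged substrates.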
rTrxR1 inhibitor: qHTS Assay for Inhibitors of Mammalian Selenoprotein Thioredoxin Reductase 1 (TrxR1): qHTS. recombinant rTrxR1, NADPH fluorescence consumption, selenite substrate. Potency, µM (top dose mostly 114 µM), inactives show at the top dose activity change, negative = inhibition, usual class: inhibitors. 1% of 390,000 active. AID 588453, 2011; also: potency is read from the fitted curve at half-maximal effect; nearly all actives have a fitted effect of over 65% in size
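Rat TrxR1 (90 nM in the dispensed reagent) was pre-reduced with 400 uM NADPH for 5 min at room temperature, then incubated with compound for 15 min. After 400 uM selenite was added, NADPH fluorescence (Ex 340/Em 450 nm) was followed for 8 min.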
Six1-Eya2 blk: qHTS Assay for Inhibitors of the Six1/Eya2 Interaction; Homeobox protein SIX1 (Homo sapiens) + Protein phosphatase EYA2 (Homo sapiens), …; AlphaScreen GST-Six1/His-Eya2 binding, biochemical; stronger effect = lower value; activity change, % (concentration not given with the values); AID 651725, 2012; 0.56% of 360,000 active; in the data active = activity change below about -65%; inconclusive = mostly about -30% to -63%
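AlphaScreen luminescence read after one hour at 37 °C in darkness. Pin-transferred compounds met GST-Six1 and His-Eya2 protein (5X stock 250 nM/500 nM) plus glutathione donor and Ni-chelate acceptor beads (5X, 50 ug/mL).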
* = called active by the depositor; u = inconclusive; x = not tested or not shown; [ ] = dose if it differs, or a comment. Hits are enriched below; roughly 1.5% of the tested compounds scored in any of these assays. Unless noted, calls follow the shape of the dose curve; as a rule, active = well fitted curve in the direction sought with a large enough effect; inconclusive = small, poorly fitted or top-dose-only effect, or another doubt; inactive = no such curve, though single readings can be large; an effect the other way counts as inactive or inconclusive. % is scaled to controls: 0 for no effect and ±100 for the full control effect.

SMILES | Eya2 inh | CtBP-E1A blk | GALK inh | TrxR1 substrate | rTrxR1 inhibitor | Six1-Eya2 blk
COc1cccc(-c2nc(CS(=O)CC(=O)NCCc3ccccc3)c(C)o2)c1 (stereo not given) | 0% | x | -8% | -7% | 28µM* | -5
COc1ccccc1N1C(=O)C=C(Sc2nc(C)cc(C)n2)C1=O | 9% | -3 | 1% | 11%[11.4 µM] | 2.8µM* | 1
Cc1ccc(SC(CC(=O)c2ccc(F)cc2)C(=O)O)cc1 (stereo not given) | -1% | 3 | -4% | 11%[57.1 µM] | u | -4
Cc1cccc(-n2nnnc2S(C)(=O)=O)c1 | x | x | x | -6%[57.1 µM] | 1.8µM* | x
CCCC1Cc2c(sc3ncnc(N)c23)CO1 (stereo not given) | -3% | -9 | 0% | 39% | 50µM* | -11
CSS(=O)(=O)c1cccc2cccnc12 | u | -70* | -4% | -2% | 12% | u
O=C(NN=Cc1ccc([N+](=O)[O-])cc1)c1ccncc1 | x | 18 | x | 2%[2.29 µM] | 7%[2.29 µM] | 4
Cc1ccc(/C=C/C(=O)Nc2ccccc2C(N)=O)o1 | x | x | x | -9% | u | x
CCn1c(=O)cc(OCC(=O)N2CCN(c3ccc(OC)cc3)CC2)c2ccccc21 | x | x | x | -2% | -2% | x
CCc1nn(CC(=O)NC2CC2)c(=O)c2cc3ccccc3n12 | x | x | x | 14% | 9% | x
COc1cccc(/C=N/NC(=O)c2nc(-c3ccccc3)cc(-c3ccccc3)n2)c1O | -4% | -6 | 3% | -15% | -10% | -3
O=C(NCCc1ccccc1)c1ccc2c(c1)N(Cc1ccc(Cl)cc1)C(=O)CS2 | x | x | x | -1% | 1% | x
O=C1CC(c2ccccc2)n2nc(NC(=O)c3ccccn3)nc2N1 (stereo not given) | -5% | u | 4% | -2% | 1% | -75*
CCOC(=O)N(C)OC(=O)Nc1ccc(Cl)c(Cl)c1 | -5% | 7 | 6% | 7%[57.1 µM] | 16µM* | 4
O=S(=O)(NCCc1ccccc1)c1ccc(N2CCCCS2(=O)=O)cc1 | x | x | x | -2%[57.1 µM] | 9%[57.1 µM] | x
CCOC(=O)c1c(C)[nH]c(C)c1S(=O)(=O)N1CCC(C(=O)N2CCN(c3cccc(C)c3)C(C)C2)CC1 (stereo not given) | x | x | x | -10%[57.1 µM] | 1%[57.1 µM] | x
O=C(O)COc1ccccc1/C=C1\SC(=S)N(NC(=O)c2ccccc2O)C1=O | 34% | -81* | x | -10% | -13% | -73*
O=C1C2C3C=CC(O3)C2C(=O)N1CC(O)c1ccccc1 (stereo not given) | -9% | 5 | -2% | 5% | 50µM* | 1
COC(=O)/C(=C/c1c[nH]c2ccccc12)[N+](=O)[O-] | 2% | 8 | -1% | 6% | 13µM* | 0
COc1ccc(C(=O)CN2CCN(c3ccc(F)cc3)CC2)cc1OC | 2% | -4 | 1% | 2% | 20µM* | -4
CCCCN(C)CCNC(=O)C1CCN(c2nc3ccc(CC)cc3s2)CC1 | x | x | x | 0% | 15% | x
C/C=C(\C)C(=O)NCCN1C2=NC[C@H](C(C)C)N2C[C@H]1Cc1ccc(O)cc1 | 19% | -7 | 3% | -2%[57.1 µM] | 5%[57.1 µM] | 4
Fc1ccc(CSc2nnc(-c3cccnc3)n2Cc2ccco2)cc1 | 19% | -16 | 0% | 18% | u | -17
Cc1ccc(-n2c(CCC(=O)O)ccc2-c2cccs2)cc1C | 19% | -2 | 1% | 15% | 45µM* | -9
COc1cccc(NC(=O)c2oc3ccccc3c2NC(=O)c2ccc(F)c(F)c2)c1 | x | x | x | 17% | 18% | x
COCCOC(=O)N1CCN(/[N+]([O-])=N/Oc2ccc([N+](=O)[O-])cc2[N+](=O)[O-])CC1 | x | x | x | -5%[0.457 µM] | 8.9µM* | x
Cc1cc(C)nc(Nc2nc(C(N)CCc3ccccc3)cs2)n1 (stereo not given) | x | -25 | x | x | x | -21
